Consider 38 compounds from PubChem BioAssay AID1053126 (Broad Institute, 2014).

Results with a measured potency or affinity are listed apart. Calls of active or inactive are those of the source.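 The calls were made as follows: active = cell killing with a fitted half-effect concentration at or below twice the top valid dose; inconclusive = flat curve with 30 to 70 percent drop, or poor fit; inactive = the rest.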

This assay in a line: HEK293T cell cytotoxicity, dose response, cytotoxicity control, ATP luminescence, cherry-pick, set 6 (AID 1053126). The conditions noted are these: HEK293T viability, CellTiter-Glo ATP luminescence, 72 h; series mostly up to 26 µM. On the technique in general: In ATP-based viability assays light output follows the ATP content of the culture.
`O=C(O)c1cccc(Nc2nc(-c3cc4ccccc4oc3=O)cs2)c1`: the compound was classed as inactive.

Take `CCc1nc2ccc(C(=O)NCCc3c[nH]c4ccccc34)cn2c1N(C=O)CCC(C)C`: the outcome was inactive.

Turning to `COc1cc(C2C3=C(CC(C)(C)CC3=O)N(C)C3=C2C(=O)CC(C)(C)C3)cc(Br)c1O`, the call was inactive.

Take `CCOc1ccc2nc(NCCCNC(=O)c3cc(OC)c(OC)c(OC)c3)c(C#N)cc2c1`: the outcome was inactive.

Regarding `CCN(CC)CCN1C2=C(C(=O)CC(C)(C)C2)C(c2cccc(F)c2)C2=C1CC(C)(C)CC2=O`, the outcome was inactive.

`O=C(O)c1[nH]c2ccccc2c1C(c1cc(Br)ccc1O)c1c(C(=O)O)[nH]c2ccccc12`: the outcome was inactive.

Turning to `O=c1oc2c(CN3CCN(CCO)CC3)c(O)ccc2cc1-c1ccccn1`, the outcome was inactive.

As for `Nn1c(SCC(=O)N2CCCC2)nnc1-c1cccs1`, the call was inactive.

In the case of `COc1ccc(C(=O)Oc2cc(N)n(S(=O)(=O)c3ccccc3)n2)cc1`, the call was inactive.

As for `CC(C)OCCCn1c(=N)c(C(N)=S)cc2c(=O)n3ccccc3nc21`, the outcome was inactive.

On to `Cn1c(=N)c(S(=O)(=O)c2ccccc2)cc2c(=O)n3ccccc3nc21`, for which the result was inactive.

`CCN(CC)CCCNc1nc(C)cc(COC)c1C#N`: the compound was called inactive.

For the compound `O=C(Nc1ccc(-c2ccco2)cc1)C1CCCN(Cc2ccco2)C1` (stereo not drawn), the call was inactive.

With `O=C(NNc1c2ccccc2nc2ccccc12)c1ccc(O)cc1`, the compound was classed as inactive.

For `COc1ccc(C2C3=C(CCCC3=O)N(CC(=O)O)C3=C2C(=O)CCC3)cc1`, the call was inactive.

For `CCC(=O)NCCCNc1nc2c(C)cccc2cc1C#N`, the compound was called inactive.

Turning to `Cc1ccc(O)c(NC(=S)NC(=O)COc2ccc(Br)cc2)c1`, the result was inactive.

For `COc1ccc(Cn2nnnc2C(CC(C)C)N2CCC(C(N)=O)CC2)cc1` (stereo not drawn), the compound was classed as inactive.

Turning to `CSc1ccc(Cn2c(C)c(C(=O)NCCC#N)sc2=O)cc1`, the compound was classed as inactive.

In the case of `COc1c(Cl)cc(-c2noc(C)c2C(=O)NCc2ccc3c(c2)OCO3)cc1Cl`, the result was inactive.

As to `CCOC(=O)c1cc2c(=O)n3ccccc3nc2n(CCCOC)c1=NC(=O)c1ccncc1`, the compound was classed as inactive.

In the case of `Clc1cccc(CN2CCN(Cc3nc(CCc4ccccc4)no3)CC2)c1`, the compound was classed as inactive.

Take `CCC(C)n1c(=N)c(C#N)cc2c(=O)n3cc(C)ccc3nc21` (stereo not drawn): the compound was called inactive.

On to `COCCNC(=O)c1cc2c(=O)n3cccc(C)c3nc2n(Cc2ccncc2)c1=N`, for which the result was inactive.

Take `CCC(C)n1c(=N)c(C#N)cc2c(=O)n3cccc(C)c3nc21` (stereo not drawn): the outcome was inactive.

For `O=C(O)[C@@H]1CCCN1S(=O)(=O)c1cccc(S(=O)(=O)N2CCC[C@H]2C(=O)O)c1`, the result was inactive.

`Cc1ccc(-n2nnnc2CNC(=O)C(=O)c2c[nH]c3ccccc23)cc1C`: the outcome was inactive.

Consider `CSc1ccc(Cn2c(C)c(C(=O)NCc3cccc(Cl)c3)sc2=O)cc1`, for which the call was inactive.

As for `CCOC1=NN(c2ncc(C(F)(F)F)cc2Cl)C(=O)C1`, the compound was classed as inactive.

For `C=Cc1ccc(Cn2c(C)c(C(=O)NCc3cccc(C)c3)sc2=O)cc1`, the outcome was inactive.

Regarding `N=c1c(C(=O)NCC2CCCO2)cc2c(=O)n3ccccc3nc2n1Cc1ccc(Cl)cc1` (stereo not drawn), the compound was classed as inactive.

Consider `CCC(Sc1nc(N)c(NC(=O)c2ccc(OC)cc2)c(=O)[nH]1)C(=O)O` (stereo not drawn), for which the outcome was inactive.

With `CCc1nnc(NC(=O)c2ccc(-c3ccccc3F)o2)s1`, the result was inactive.

Take `O=C(CCCn1c(=O)c2sccc2n(Cc2cc(=O)n3ccccc3n2)c1=O)NCc1ccco1`: the compound was classed as inactive.

For `CC(C)CCN1C(=O)c2cccc3c(N)ccc(c23)C1=O`, the compound was called inactive.

On to `NC(=O)c1c(NC(=O)Cc2ccccc2)sc2c1CCN(Cc1ccccc1)C2`, for which the outcome was inactive.

`CCOc1ccc(C(=O)c2cc3ccc(O)cc3oc2=O)cc1`: the compound was classed as inactive.

For `CCOC(=O)c1oc2c(CN3CCN(CCO)CC3)c(O)c(CC)cc2c(=O)c1-c1nc2ccccc2s1`, the outcome was inactive.
